Drawing on PubChem BioAssay AID1563 (The Scripps Research Institute Molecular Screening Center, 2009), this text covers activation for one compound.

In this experiment the target is Sphingosine 1-phosphate receptor 1 (Homo sapiens) (UniProt P21453). The experiment is described as follows: S1P1 receptor agonists, human, counter-screen for S1P4 agonist project, cell-based (AID 1563).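 Further: 0% = vehicle wells and 100% = reference agonist.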 To be noted: S1P1 agonist cell-based assay, at 4.98 µM, hits give high values. On the technique in general: The purpose of a counterscreen is to sort out artefacts and off-target activity.

Some of the results follow. Unmarked numbers belong to inactive results. No stated cut-off is given here; in the data, active means activation above about 21%; inactive means the rest.

Sequence of Sphingosine 1-phosphate receptor 1 (Homo sapiens) (P21453 whole entry, looked up): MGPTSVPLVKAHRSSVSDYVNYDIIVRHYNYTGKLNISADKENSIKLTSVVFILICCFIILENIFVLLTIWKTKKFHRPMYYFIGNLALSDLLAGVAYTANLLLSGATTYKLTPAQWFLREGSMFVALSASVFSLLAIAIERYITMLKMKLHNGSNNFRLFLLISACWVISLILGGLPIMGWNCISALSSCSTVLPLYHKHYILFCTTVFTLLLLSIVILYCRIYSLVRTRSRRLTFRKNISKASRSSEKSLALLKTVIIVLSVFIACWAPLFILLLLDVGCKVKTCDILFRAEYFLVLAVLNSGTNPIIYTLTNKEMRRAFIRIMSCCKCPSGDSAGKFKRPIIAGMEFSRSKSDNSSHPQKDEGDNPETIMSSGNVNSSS

Take `CC(C)N(CC#CCC1(O)c2ccccc2-c2ccccc21)C(C)C`: the activation was 1.18%.
